Bioassay records deposited in PubChem BioAssay by several laboratories.
TLR9-MyD88 block: TLR9-MyD88 interaction inhibition; CHO BLA complementation TLR9-MyD88, CCF4 FRET ratio; inhibition, % at 4.98 µM; Q9NR96+Q99836; AID 504734; 340,000 tested, 0.21% active;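 active = inhibition above the mean over all tested compounds plus 3 SD, cut at about 21% in these data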
NPR1 activator: GC-A (human) enzyme activation. AID 1671463. P16066. 370,000 tested, 0.14% active. HEK293 GC-A cells, cGMP TR-FRET, EC30 ANP; 0% at EC30 ANP, 100% saturating ANP. activation, % at 10 µM; in the data active = activation above about 40%
Target sequence (P16066 whole entry, looked up): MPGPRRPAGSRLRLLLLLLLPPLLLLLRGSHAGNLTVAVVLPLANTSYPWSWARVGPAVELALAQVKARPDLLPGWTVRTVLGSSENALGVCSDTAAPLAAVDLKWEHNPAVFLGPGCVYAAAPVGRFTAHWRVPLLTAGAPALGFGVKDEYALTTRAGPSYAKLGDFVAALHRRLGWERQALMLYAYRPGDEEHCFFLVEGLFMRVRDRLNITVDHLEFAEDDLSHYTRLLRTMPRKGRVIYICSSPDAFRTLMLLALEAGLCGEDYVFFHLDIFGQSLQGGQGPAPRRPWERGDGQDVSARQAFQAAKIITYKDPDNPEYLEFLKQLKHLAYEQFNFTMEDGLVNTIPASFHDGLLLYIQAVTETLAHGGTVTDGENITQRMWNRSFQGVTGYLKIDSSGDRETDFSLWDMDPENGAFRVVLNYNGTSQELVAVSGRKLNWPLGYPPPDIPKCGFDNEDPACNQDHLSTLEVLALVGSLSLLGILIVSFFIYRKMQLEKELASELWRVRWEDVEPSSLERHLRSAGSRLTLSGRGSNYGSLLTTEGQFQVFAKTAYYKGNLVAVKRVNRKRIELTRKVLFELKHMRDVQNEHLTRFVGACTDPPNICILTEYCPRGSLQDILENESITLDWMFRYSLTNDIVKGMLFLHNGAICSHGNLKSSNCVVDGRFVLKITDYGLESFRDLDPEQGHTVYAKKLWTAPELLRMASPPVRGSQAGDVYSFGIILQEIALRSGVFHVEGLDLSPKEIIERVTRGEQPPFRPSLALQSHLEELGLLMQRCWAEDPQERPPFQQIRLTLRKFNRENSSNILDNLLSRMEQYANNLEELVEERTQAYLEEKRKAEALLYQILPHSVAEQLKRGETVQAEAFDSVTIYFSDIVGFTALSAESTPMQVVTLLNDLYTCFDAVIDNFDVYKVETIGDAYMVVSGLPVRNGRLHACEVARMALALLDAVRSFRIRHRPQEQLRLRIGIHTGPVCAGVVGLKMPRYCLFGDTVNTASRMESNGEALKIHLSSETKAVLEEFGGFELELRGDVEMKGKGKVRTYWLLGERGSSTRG
NOD2 RIPK2 PPI: blocks binding of human NOD2 to RIPK2. O43353. CHO BLA complementation NOD2-RIPK2, CCF4 ratio. inhibition, % at 4.98 µM. 360,000 tested, 0.38% active. AID 624267; in the data active = inhibition above about 21%
GC-B act: GC-B (human) receptor activation; P20594; HEK293-GC-B cells, CNP EC30, cGMP TR-FRET; 0% at EC30 CNP, 100% saturating CNP; activation, % at 10 µM; 370,000 tested, 0.11% active; AID 1920062;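 active = activation at 10 µM reaching about 35% in either raw or pattern-adjusted values, limit read from the data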
TLR4-MyD88 BLA: blocks binding of human TLR4 to MyD88; O00206+Q99836; HeLa CL3-4 TLR4/MyD88 BLA complementation, FRET ratio; inhibition, % at 8.4 µM; 200,000 tested, 0.18% active; in the data active = inhibition above about 25%
Neddyl block: inhibitors of human cullin neddylation; P61081+Q13564; TR-FRET cullin neddylation, biochemical; inhibition, % at 25 µM; 360,000 tested, 0.58% active; AID 651699; in the data active = inhibition above about 36%
NOD2-RIPK2 conf: NOD2-RIPK2 interaction inhibition confirmed; shares compounds with NOD2 RIPK2 PPI; CHO cells, NOD2-RIPK2 BLA complementation, CCF4 FRET; inhibition, % at 4.98 µM; 1,200 tested, 70% active; AID 624370;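 active = mean inhibition across replicates above a set limit taken from the earlier primary screen, cut at about 21% in these data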
NOD2 BLA counter: counter-screen for NOD2-RIPK2 interaction inhibitors: BLA reporter; shares compounds with NOD2 RIPK2 PPI; CHO BLA reporter, CCF4 FRET ratio, counterscreen; inhibition, % at 4.98 µM; 1,200 tested, 57% active; AID 624371;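 active = mean inhibition above the low-control mean inhibition plus three low-control SD, cut at about 11% in these data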
Large screens that a line does not name were inactive (follow-up assays come after a bar, where shown). This is a sample that favours compounds with a hit; in the whole collection about 1.2% have one here.

COc1ccc(-n2c(COc3ccc(C)cc3)nnc2SCC(=O)c2ccc(-c3ccccc3)cc2)cc1	none (no result: TLR9-MyD88 block, NOD2 RIPK2 PPI, TLR4-MyD88 BLA, Neddyl block)
Cc1ccccc1CN(C)CCS(=O)(=O)c1cc(Cl)ccc1Cl	NOD2 RIPK2 PPI 27.9 (no result: TLR4-MyD88 BLA) | NOD2-RIPK2 conf inactive | NOD2 BLA counter inactive
C=C1C(=O)[C@]23C[C@H]1CCC2[C@@]1(C)C(C[C@@H]3O)[C@](C)(C(=O)OC)CC[C@@H]1OC(C)=O (some centres not stated)	NOD2 RIPK2 PPI 93.1 (no result: TLR9-MyD88 block, TLR4-MyD88 BLA) | NOD2-RIPK2 conf 92.7 | NOD2 BLA counter 21.7
CC(/C=C/c1ccc(N(C)C)cc1)=N/N=C1/NC(=O)CC(C(=O)Nc2ccc(Cl)cc2)S1 (configuration not stated)	NOD2 RIPK2 PPI 24.0 | NOD2-RIPK2 conf inactive | NOD2 BLA counter 32.0
Cc1cc2[nH]c3c4ccccc4nc(C)c3c2cc1C	NOD2 RIPK2 PPI 21.4 (not shown: TLR4-MyD88 BLA, Neddyl block) | NOD2-RIPK2 conf 26.1 | NOD2 BLA counter inactive
CN1C(=O)[C@H]2[C@@H](c3ccc(F)cc3)N3C(=O)c4ccccc4NC(=O)[C@@]3(C)[C@H]2C1=O	NOD2 RIPK2 PPI 22.5 (no result: NPR1 activator, GC-B act, TLR4-MyD88 BLA) | NOD2-RIPK2 conf inactive | NOD2 BLA counter inactive
CCOC(=O)/C=c1/s/c(=C/c2ccc3cc(OC)ccc3c2)c(=O)n1CC(=O)NCc1ccc2c(c1)OCO2	NOD2 RIPK2 PPI 25.0 (no result: TLR4-MyD88 BLA) | NOD2-RIPK2 conf 44.1 | NOD2 BLA counter 53.1
Cc1cc2nc(-c3nnnn3Cc3ccccc3)c(=O)[nH]c2cc1C	NOD2 RIPK2 PPI 23.3 (not shown: TLR9-MyD88 block, TLR4-MyD88 BLA, Neddyl block) | NOD2-RIPK2 conf inactive | NOD2 BLA counter 14.7
Cc1ccccc1NC(=O)C1C2CCCCC21 (configuration not stated)	none (no result: TLR4-MyD88 BLA)
O=C1Cc2ccccc2C(=O)N1Cc1cccc(Cl)c1	none (not shown: TLR4-MyD88 BLA, Neddyl block)
COc1cc(CC(=O)NCC(C)(C)N2CCOCC2)cc(OC)c1OC	NOD2 RIPK2 PPI 38.4 (no result: TLR4-MyD88 BLA) | NOD2-RIPK2 conf inactive | NOD2 BLA counter inactive
O=C(CCc1ccccc1)N[C@H]1[C@@H](OC(=O)C2CC2)CCC[C@@]12C(=O)N(Cc1ccccc1)c1ccccc12	none (no result: TLR9-MyD88 block, NOD2 RIPK2 PPI, TLR4-MyD88 BLA, Neddyl block)
O=c1[nH]c2cc3ccccc3cc2nc1-c1nnnn1Cc1ccccc1	none (no result: TLR9-MyD88 block, TLR4-MyD88 BLA)
CCC(C)NC(=O)c1cc2c(=O)n3ccccc3nc2s1 (configuration not stated)	none (not shown: TLR4-MyD88 BLA, Neddyl block)
O=C(CN(c1cccc(C(F)(F)F)c1)S(=O)(=O)c1ccc(Cl)c([N+](=O)[O-])c1)NCc1ccc(F)cc1	NOD2 RIPK2 PPI 23.3 | NOD2-RIPK2 conf 28.9 | NOD2 BLA counter inactive
C#CCNC(=O)C[C@H]1C[C@@]2(C(=O)OC)C(=C[C@H](C(C)C)O[C@@H]2C2CC2)N(CCC2=CCCCC2)C1=O	none (no result: TLR9-MyD88 block, NOD2 RIPK2 PPI, TLR4-MyD88 BLA, Neddyl block)
CN(CC(=O)Nc1ccccc1Cl)C(=O)COC(=O)c1nc(Cl)c(Cl)c(Cl)c1Cl	NOD2 RIPK2 PPI 23.9 (no result: TLR4-MyD88 BLA) | NOD2-RIPK2 conf 28.1 | NOD2 BLA counter inactive
COC(=O)[C@@]12C[C@@H](CC(=O)NCc3ccc(OC)c(OC)c3)C(=O)N(Cc3ccc4c(c3)OCO4)C1=CCC(C)(C)C2	none (no result: TLR9-MyD88 block, TLR4-MyD88 BLA)
O=C(/C=C/c1ccccc1O)c1ccco1	none (no result: TLR4-MyD88 BLA)
O=C(NCCN1CCC(n2c(=O)[nH]c3cc(Cl)ccc32)CC1)c1ccc(F)cc1	none (no result: TLR9-MyD88 block, NOD2 RIPK2 PPI, TLR4-MyD88 BLA, Neddyl block)
FC(F)(F)c1ccccc1-c1ccc2nncn2c1	NOD2 RIPK2 PPI 23.1 (no result: TLR9-MyD88 block, TLR4-MyD88 BLA) | NOD2-RIPK2 conf inactive | NOD2 BLA counter inactive
CCCSc1cc(NCCOC(C)=O)c([N+](=O)[O-])c2nonc12	none
O=[N+]([O-])c1ccc(NN=Cc2ccccc2)nc1	none (no result: TLR4-MyD88 BLA)
O=C1Nc2cc(C(=O)NCCN3CCCCCC3)ccc2S/C1=C/c1ccccc1F	NOD2 RIPK2 PPI 21.8 (no result: TLR4-MyD88 BLA) | NOD2-RIPK2 conf 48.9 | NOD2 BLA counter 51.2
O=C(/C=C/c1cc(Br)ccc1O)c1ccco1	NOD2 RIPK2 PPI 21.0 (no result: TLR4-MyD88 BLA) | NOD2-RIPK2 conf inactive | NOD2 BLA counter inactive
c1ccc(-c2ccc3nncn3c2)cc1	none (no result: TLR9-MyD88 block, TLR4-MyD88 BLA)
